In PubChem BioAssay (NCATS) one finds Potency data, which are given here for 6 compounds.

Records with an inconclusive call do not appear. Activity calls are given as the source filed them. Calls come from the whole dose curve; as a rule, active = well fitted curve in the direction sought with a large enough effect; inconclusive = small, poorly fitted or top-dose-only effect, or another doubt; inactive = no such curve, though single readings can be large; an effect the other way counts as inactive or inconclusive. Square brackets hold non-standard residues; d marks the D form. Peptide text beside a SMILES is read from it. Orn = NCCC[CH](N)C(=O)O

The nature of assay [1]: S16 Schwann cell PMP22 intronic element firefly luciferase assay (AID 624032). Note: nearly all actives have a fitted effect of over 30% in size. A digest of the protocol: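 Rat S16 Schwann cells stably carrying firefly luciferase driven by a PMP22 intronic element, in 10% FBS, treated 24 h at 37 C. ONE-Glo luminescence normalized to PTC124 control and DMSO (0%); curves classed by r2, magnitude and activity.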
A further assay deals with 3D7. The assay is described as follows: qHTS profiling for inhibitors of Plasmodium falciparum proliferation (AID 504749). Note: nearly all actives have a fitted effect of over 60% in size. The note with it: P. falciparum in erythrocytes, SYBR Green DNA, 72 h; series mostly up to 28.7 µM. A digest of the protocol: (§1)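 Readout was DNA-dye fluorescence from lysed cultures, ex 485/em 535 nm. Parasitized red cells had grown 72 h with compound; data scaled between 0.29 uM artemisinin and DMSO wells and corrected using vehicle-only plates.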
In general terms: In qHTS, concentration-response curves come from the screen itself.

For a further assay, the system named is AS120. The assay is described as above. The note with it: P. falciparum in erythrocytes, SYBR Green DNA, 72 h; series mostly up to 28.7 µM. A digest of the protocol:
as §1

In the next assay the test system is ATS95. The description is as above. The note with it: P. falciparum in erythrocytes, SYBR Green DNA, 72 h; series mostly up to 28.7 µM. A digest of the protocol:
as §1

Another assay concerns CP191. Described as above. The conditions noted are these: P. falciparum in erythrocytes, SYBR Green DNA, 72 h; series mostly up to 28.7 µM. A digest of the protocol:
as §1

The subject of a further assay is CP211. The assay is described as above. The conditions noted are these: P. falciparum in erythrocytes, SYBR Green DNA, 72 h; series mostly up to 28.7 µM. A digest of the protocol: as §1
Another assay relates to CP247. The description is as above. The conditions noted are these: P. falciparum in erythrocytes, SYBR Green DNA, 72 h; series mostly up to 28.7 µM. A digest of the protocol:
as §1

For another assay, the system named is CP250. Described as above. The note with it: P. falciparum in erythrocytes, SYBR Green DNA, 72 h; series mostly up to 28.7 µM. A digest of the protocol:
as §1

A further assay deals with CP262. The assay is described as above. The note with it: P. falciparum in erythrocytes, SYBR Green DNA, 72 h; series mostly up to 28.7 µM. A digest of the protocol:
as §1

The test system of a further assay is CP297. The description is as above. The conditions noted are these: P. falciparum in erythrocytes, SYBR Green DNA, 72 h; series mostly up to 28.7 µM. A digest of the protocol:
as §1

For another assay, the system named is CP335. Described as above. The conditions noted are these: P. falciparum in erythrocytes, SYBR Green DNA, 72 h; series mostly up to 28.7 µM. A digest of the protocol: as §1
The test system of a further assay is Dd2. The description is as above. The note with it: P. falciparum in erythrocytes, SYBR Green DNA, 72 h; series mostly up to 28.7 µM. A digest of the protocol: as §1
Another assay deals with ECU. Described as above. The note with it: P. falciparum in erythrocytes, SYBR Green DNA, 72 h; series mostly up to 28.7 µM. A digest of the protocol: as §1
The test system of another assay is GB4. Described as above. The conditions noted are these: P. falciparum in erythrocytes, SYBR Green DNA, 72 h; series mostly up to 28.7 µM. A digest of the protocol:
as §1

The subject of another assay is N140. Described as above. The conditions noted are these: P. falciparum in erythrocytes, SYBR Green DNA, 72 h; series mostly up to 28.7 µM. A digest of the protocol: as §1
The next assay relates to P93_24. The assay is described as above. The conditions noted are these: P. falciparum in erythrocytes, SYBR Green DNA, 72 h; series mostly up to 28.7 µM. A digest of the protocol:
as §1

The next assay concerns PAD. The description is as above. The note with it: P. falciparum in erythrocytes, SYBR Green DNA, 72 h; series mostly up to 28.7 µM. A digest of the protocol: as §1
A further assay relates to SC27B. The description is as above. The conditions noted are these: P. falciparum in erythrocytes, SYBR Green DNA, 72 h; series mostly up to 28.7 µM. A digest of the protocol:
as §1

Another assay relates to TAB113. The assay is described as above. The conditions noted are these: P. falciparum in erythrocytes, SYBR Green DNA, 72 h; series mostly up to 28.7 µM. A digest of the protocol:
as §1

In another assay the test system is TAB165. The assay is described as above. The conditions noted are these: P. falciparum in erythrocytes, SYBR Green DNA, 72 h; series mostly up to 28.7 µM. A digest of the protocol: as §1
Potency is the fitted concentration of half-maximal effect.

Take `CCC(Oc1ccccc1)C(=O)NC1C(=O)N2C1SC(C)(C)C2C(=O)O` (stereo unspecified): the Potency result (in assay [1]; in the assay on 3D7; in the assay on AS120; in the assay on ATS95; with CP191; with CP211) was “inactive” in each case. For the same compound, the Potency entry in the assay on CP247, with CP250, in the assay with CP262, in the assay on CP297, in the assay with CP335 and in the assay on Dd2 was “inactive” in each case. Besides, the Potency entry in the assay on ECU, in the assay with GB4, in the assay on N140, in the assay on P93_24, in the assay on PAD and in the assay with SC27B was “inactive” in each case. The Potency entry in the assay with TAB113 and with TAB165 was “inactive” throughout.
For `O=C(OCC1OC(OC(=O)c2cc(O)c(O)c(OC(=O)c3cc(O)c(O)c(O)c3)c2)[C@@H](OC(=O)c2cc(O)c(O)c(OC(=O)c3cc(O)c(O)c(O)c3)c2)C(OC(=O)c2cc(O)c(O)c(OC(=O)c3cc(O)c(O)c(O)c3)c2)C1OC(=O)c1cc(O)c(O)c(OC(=O)c2cc(O)c(O)c(O)c2)c1)c1cc(O)c(O)c(OC(=O)c2cc(O)c(O)c(O)c2)c1` (stereo partly specified), the Potency in the assay with 3D7 is 2000 nM (active); in the assay on AS120, 2510 nM (active); with ATS95, 2820 nM (active); in the assay on CP191 it was 2820 nM (active); in the assay with CP211, 4780 nM (active); in the assay on CP247, 2820 nM (active). The Potency in the assay on CP250 is 2240 nM (active); with CP262, 4260 nM (active); in the assay with CP297, 3790 nM (active); in the assay with CP335, 1690 nM (active); in the assay on Dd2, 2240 nM (active); in the assay on ECU, 2240 nM (active). The Potency in the assay with GB4 was 3380 nM (active); with N140, 2240 nM (active); in the assay with P93_24, 2510 nM (active); in the assay with PAD, 3550 nM (active); in the assay with SC27B, 3160 nM (active); in the assay on TAB113, 2240 nM (active). In the assay with TAB165, the Potency was 2000 nM (active).
On to `COc1ccc(-c2nc3ccc(C4=C(C)CC(=O)NN4)cc3[nH]2)cc1`, for which the Potency result (in [1]; in the assay with CP191; with CP250; in the assay with CP262; with CP335) was “inactive” in each case.
Consider `CCOC(=O)C(CS)NCCN[C@@H](CS)C(=O)OCC` (stereo partly specified), for which the Potency in assay [1] was 10200 nM (active). For the same compound, the Potency result in the assay with 3D7, in the assay with AS120, in the assay on ATS95, in the assay on CP191, in the assay on CP211 and in the assay on CP247 was “inactive” throughout. Moreover, the Potency entry in the assay with CP250, with CP262, with CP297, with CP335, with Dd2 and in the assay on ECU was “inactive” in each case. The Potency result in the assay with GB4, with N140, in the assay on P93_24, in the assay with PAD, in the assay on SC27B and in the assay with TAB113 was “inactive” in each case. In addition, the Potency entry in the assay on TAB165 was “inactive”.
With `O=C(O)c1ccccc1-c1c2cc(Br)c(=O)c(Br)c-2oc2c(Br)c(O)c(Br)cc12`, the Potency result (in assay [1]; in the assay with 3D7; in the assay with AS120; in the assay with ATS95; in the assay on CP191; in the assay with CP211) was “inactive” throughout. The Potency result in the assay on CP247, with CP250, with CP262, in the assay with CP335, in the assay on Dd2 and with ECU was “inactive” in each case. For the same compound, the Potency result in the assay with GB4, in the assay with N140, with P93_24, in the assay with PAD, in the assay with SC27B and in the assay with TAB113 was “inactive” each time. The Potency entry in the assay on TAB165 was “inactive”.
For `CC(C)CC1NC(=O)C(CCCN)NC(=O)C(C(C)C)NC(=O)C2CCCN2C(=O)C(Cc2ccccc2)NC(=O)C(CC(C)C)NC(=O)C(CCCN)NC(=O)C(C(C)C)NC(=O)C2CCCN2C(=O)C(Cc2ccccc2)NC1=O` (stereo unspecified) (cyclo(FPV[Orn]LFPV[Orn]L); configuration not given here), the Potency is 642 nM (active) in assay [1]; 2.8 nM (active) in the assay with AS120; 0.9 nM (active) in the assay on ATS95; 2.8 nM (active) in the assay with CP191; 1.3 nM (active) with CP211; 2.8 nM (active) with CP247. Further, the Potency in the assay on CP250 is 2 nM (active); with CP297 it was 1.2 nM (active); in the assay with CP335 it was 0.5 nM (active); in the assay on Dd2, 1.1 nM (active); in the assay with ECU, 3.2 nM (active); in the assay with GB4, 0.5 nM (active). In addition, the Potency in the assay on N140 was 1.3 nM (active); in the assay with P93_24 it was 2 nM (active); with PAD, 0.8 nM (active); with SC27B, 6.3 nM (active); in the assay with TAB113 it was 2.2 nM (active); with TAB165 it was 1.3 nM (active).
